Laboratory results from publication PMC9911399, “Two distinct binding modes provide the RNA-binding protein RbFox with extraordinary sequence specificity”.
Positions count from the first letter of the chain named. The full ranking holds about 16,000 sequences; the median of “ka relative to ugcaugu” is about 0.0091, and the highest 2% start at about 0.032. The sample as a whole holds a higher share of the highest values than the screen did.

T1: RBFOX1 RRM (Homo sapiens, UniProt Q9NWB1 109-208)
T1 sequence: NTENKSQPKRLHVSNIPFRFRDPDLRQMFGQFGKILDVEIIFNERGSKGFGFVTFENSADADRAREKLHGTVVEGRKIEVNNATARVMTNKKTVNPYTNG

B1: GGGUACA (DNA:RNA)
RNA: GGGAGACCGGAAUUCAGAUUGUCCGGGUACAUUAAAUCCCGUCGUAGCCACCA
DNA 1: CAATCTGAATTCCGGTCTCCC
DNA 2: TGGTGGCTACGACGGGATT
B2: GUUCUUU (DNA:RNA)
RNA: B1 RNA with G26U, G27U, U28C, A29U, C30U, A31U
DNA 1: CAATCTGAATTCCGGTCTCCC
DNA 2: TGGTGGCTACGACGGGATT
B3: UCUUAUA (DNA:RNA)
RNA: B1 RNA with G25U, G26C, G27U, C30U
DNA 1: CAATCTGAATTCCGGTCTCCC
DNA 2: TGGTGGCTACGACGGGATT
B4: UAGUUAU (DNA:RNA)
RNA: B1 RNA with G25U, G26A, A29U, C30A, A31U
DNA 1: CAATCTGAATTCCGGTCTCCC
DNA 2: TGGTGGCTACGACGGGATT
B5: CCUCUCC (DNA:RNA)
RNA: B1 RNA with G25C, G26C, G27U, U28C, A29U, A31C
DNA 1: CAATCTGAATTCCGGTCTCCC
DNA 2: TGGTGGCTACGACGGGATT
B6: AUAACCC (DNA:RNA)
RNA: B1 RNA with G25A, G26U, G27A, U28A, A29C, A31C
DNA 1: CAATCTGAATTCCGGTCTCCC
DNA 2: TGGTGGCTACGACGGGATT
B7: GGCGCUG (DNA:RNA)
RNA: B1 RNA with G27C, U28G, A29C, C30U, A31G
DNA 1: CAATCTGAATTCCGGTCTCCC
DNA 2: TGGTGGCTACGACGGGATT
B8: GGUGUCA (DNA:RNA)
RNA: B1 RNA with G27U, U28G, A29U
DNA 1: CAATCTGAATTCCGGTCTCCC
DNA 2: TGGTGGCTACGACGGGATT
B9: AAACCAG (DNA:RNA)
RNA: GGGAGACCGGAAUUCAGAUUGUCCAAACCAGUUAAAUCCCGUCGUAGCCACCA
DNA 1: CAATCTGAATTCCGGTCTCCC
DNA 2: TGGTGGCTACGACGGGATT
B10: AACUAGA (DNA:RNA)
RNA: B1 RNA with G25A, G26A, G27C, C30G
DNA 1: CAATCTGAATTCCGGTCTCCC
DNA 2: TGGTGGCTACGACGGGATT
B11: AUUUUUU (DNA:RNA)
RNA: B9 RNA with A26U, A27U, C28U, C29U, A30U, G31U
DNA 1: CAATCTGAATTCCGGTCTCCC
DNA 2: TGGTGGCTACGACGGGATT
B12: GGAAUUC (DNA:RNA)
RNA: B1 RNA with G27A, U28A, A29U, C30U, A31C
DNA 1: CAATCTGAATTCCGGTCTCCC
DNA 2: TGGTGGCTACGACGGGATT
B13: GGAGUGU (DNA:RNA)
RNA: B1 RNA with G27A, U28G, A29U, C30G, A31U
DNA 1: CAATCTGAATTCCGGTCTCCC
DNA 2: TGGTGGCTACGACGGGATT
B14: GGGAUUC (DNA:RNA)
RNA: B1 RNA with U28A, A29U, C30U, A31C
DNA 1: CAATCTGAATTCCGGTCTCCC
DNA 2: TGGTGGCTACGACGGGATT
B15: GGGAGUG (DNA:RNA)
RNA: B1 RNA with U28A, A29G, C30U, A31G
DNA 1: CAATCTGAATTCCGGTCTCCC
DNA 2: TGGTGGCTACGACGGGATT
B16: CGGAUUC (DNA:RNA)
RNA: B1 RNA with G25C, U28A, A29U, C30U, A31C
DNA 1: CAATCTGAATTCCGGTCTCCC
DNA 2: TGGTGGCTACGACGGGATT
B17: CGGAGUG (DNA:RNA)
RNA: B1 RNA with G25C, U28A, A29G, C30U, A31G
DNA 1: CAATCTGAATTCCGGTCTCCC
DNA 2: TGGTGGCTACGACGGGATT
B18: AGUAUUG (DNA:RNA)
RNA: B9 RNA with A26G, A27U, C28A, C29U, A30U
DNA 1: CAATCTGAATTCCGGTCTCCC
DNA 2: TGGTGGCTACGACGGGATT
B19: GCGUCGG (DNA:RNA)
RNA: B1 RNA with G26C, A29C, C30G, A31G
DNA 1: CAATCTGAATTCCGGTCTCCC
DNA 2: TGGTGGCTACGACGGGATT
B20: CGGCUAU (DNA:RNA)
RNA: B9 RNA with A25C, A26G, A27G, C29U, G31U
DNA 1: CAATCTGAATTCCGGTCTCCC
DNA 2: TGGTGGCTACGACGGGATT
B21: AAACACU (DNA:RNA)
RNA: B9 RNA with C29A, A30C, G31U
DNA 1: CAATCTGAATTCCGGTCTCCC
DNA 2: TGGTGGCTACGACGGGATT
B22: GCGCAGU (DNA:RNA)
RNA: B1 RNA with G26C, U28C, C30G, A31U
DNA 1: CAATCTGAATTCCGGTCTCCC
DNA 2: TGGTGGCTACGACGGGATT
B23: GUUGUGG (DNA:RNA)
RNA: B9 RNA with A25G, A26U, A27U, C28G, C29U, A30G
DNA 1: CAATCTGAATTCCGGTCTCCC
DNA 2: TGGTGGCTACGACGGGATT
B24: GAGAACG (DNA:RNA)
RNA: B1 RNA with G26A, U28A, A31G
DNA 1: CAATCTGAATTCCGGTCTCCC
DNA 2: TGGTGGCTACGACGGGATT
B25: GGGAACG (DNA:RNA)
RNA: B1 RNA with U28A, A31G
DNA 1: CAATCTGAATTCCGGTCTCCC
DNA 2: TGGTGGCTACGACGGGATT
B26: GGAACGU (DNA:RNA)
RNA: B9 RNA with A25G, A26G, C28A, A30G, G31U
DNA 1: CAATCTGAATTCCGGTCTCCC
DNA 2: TGGTGGCTACGACGGGATT
B27: GUGAACG (DNA:RNA)
RNA: B1 RNA with G26U, U28A, A31G
DNA 1: CAATCTGAATTCCGGTCTCCC
DNA 2: TGGTGGCTACGACGGGATT
B28: UGGAACG (DNA:RNA)
RNA: B1 RNA with G25U, U28A, A31G
DNA 1: CAATCTGAATTCCGGTCTCCC
DNA 2: TGGTGGCTACGACGGGATT
B29: CCGAACG (DNA:RNA)
RNA: B1 RNA with G25C, G26C, U28A, A31G
DNA 1: CAATCTGAATTCCGGTCTCCC
DNA 2: TGGTGGCTACGACGGGATT
B30: GUUAACG (DNA:RNA)
RNA: B1 RNA with G26U, G27U, U28A, A31G
DNA 1: CAATCTGAATTCCGGTCTCCC
DNA 2: TGGTGGCTACGACGGGATT
B31: CGGAACG (DNA:RNA)
RNA: B1 RNA with G25C, U28A, A31G
DNA 1: CAATCTGAATTCCGGTCTCCC
DNA 2: TGGTGGCTACGACGGGATT
B32: UGGACCG (DNA:RNA)
RNA: B1 RNA with G25U, U28A, A29C, A31G
DNA 1: CAATCTGAATTCCGGTCTCCC
DNA 2: TGGTGGCTACGACGGGATT

The binders below were run against T1, RBFOX1 RRM (assay: EMSA; HiTS-Eq, 1 nM pool, 10 min; buffer printed only for the single-RNA assays: 10 mM Tris pH 7.5, 150 mM NaCl, 3.4 mM EDTA, 0.001% NP-40, 30 C). Details: tags: His6 N-terminal (pET28a); label: 5' 32P.
How it was run: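 Purified wild-type or mutant RbFox RRM at increasing concentrations was equilibrated with 1 nM of 5′-radiolabelled RNA carrying 7 randomized nucleotides for 10 min in 50 µL. Unbound RNA was separated by 8% native PAGE and sequenced. Relative association constants came from read-count changes of each RNA species compared with the control reaction, normalised to the cognate motif.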

Row | Binder | binding signal
1 | B1 | 0.0112 KA relative to UGCAUGU
2 | B2 | 0.0158 KA relative to UGCAUGU
3 | B3 | 0.00158 KA relative to UGCAUGU
4 | B4 | 0.00794 KA relative to UGCAUGU
5 | B5 | 0.00489 KA relative to UGCAUGU
6 | B6 | 0.00143 KA relative to UGCAUGU
7 | B7 | 0.0174 KA relative to UGCAUGU
8 | B8 | 0.00539 KA relative to UGCAUGU
9 | B9 | 0.000872 KA relative to UGCAUGU
10 | B10 | 0.00203 KA relative to UGCAUGU
11 | B11 | 0.007 KA relative to UGCAUGU
12 | B12 | 0.018 KA relative to UGCAUGU
13 | B13 | 0.0229 KA relative to UGCAUGU
14 | B14 | 0.044 KA relative to UGCAUGU
15 | B15 | 0.0333 KA relative to UGCAUGU
16 | B16 | 0.0273 KA relative to UGCAUGU

Row | Binder | binding signal
17 | B17 | 0.0283 KA relative to UGCAUGU
18 | B18 | 0.0121 KA relative to UGCAUGU
19 | B19 | 0.0208 KA relative to UGCAUGU
20 | B20 | 0.0107 KA relative to UGCAUGU
21 | B21 | 0.00096 KA relative to UGCAUGU
22 | B22 | 0.0136 KA relative to UGCAUGU
23 | B23 | 0.0184 KA relative to UGCAUGU
24 | B24 | 0.0165 KA relative to UGCAUGU
25 | B25 | 0.0367 KA relative to UGCAUGU
26 | B26 | 0.0248 KA relative to UGCAUGU
27 | B27 | 0.0163 KA relative to UGCAUGU
28 | B28 | 0.0367 KA relative to UGCAUGU
29 | B29 | 0.0118 KA relative to UGCAUGU
30 | B30 | 0.0101 KA relative to UGCAUGU
31 | B31 | 0.0344 KA relative to UGCAUGU
32 | B32 | 0.0269 KA relative to UGCAUGU
